# Reference: PubChem BioAssay AID720507 (National Center for Advancing Translational Sciences (NCATS), 2013)
# The whole screen tested about 2,300 compounds, of which about 140 (6.1%) were called active. Not shown: some 18% with an inconclusive outcome. These entries were drawn from the full list. A number with no mark means an inactive call. Calls follow the shape of the dose curve; as a rule, active = well fitted activation curve with a large enough effect; inconclusive = small, poorly fitted or top-dose-only effect; inactive = flat fitted curve, though single readings scatter.
# Molecular target: D(2) dopamine receptor (Homo sapiens) (UniProt P14416)
# Test: qHTS of D3 Dopamine Receptor Agonist: D2 Dopamine Receptor B-arrestin Agonist Counterscreen; also: nearly all actives have a fitted effect of over 70% in size; as to activation: % of control where 0% means no effect
# Conditions: DiscoveRx PathHunter D2 beta-arrestin, luminescence, 90 min; series mostly up to 76.9 µM; activation: at the top concentration
# Excerpt: D3 DARs represent a very important target for the treatment of several neuropsychiatric disorders. Indeed, one of the most promising therapeutic applications for the D3 DAR is in the area of addiction and related disorders. […] These findings have been observed with a number of addictive substances including cocaine, amphetamine, nicotine, and alcohol. […] Increased D3 DAR activity can thus lead to neuroprotective and neurorestorative actions in the CNS. […] This assay is used to profile the activity of the identified D3 dopamine receptor agonist against the D2 dopamine receptor. Greater than 10% of the maximum dopamine agonist response is desired for this assay. NIH Molecular Libraries Probe Production Centers Network [MLPCN] NIH Chemical Genomics Center [NCGC] MLPCN Grant: NS064831 Assay Submitter (PI): David Sibley
# DiscoveRx D2 cells were thawed from frozen stock and seeded at 2,100 cells/ 3 uL/well media (DiscoveRx Plating Reagent 2) with MultiDrop Combi dispenser (Thermo Scientific, Logan, UT) onto white tissue culture treated 1536-well Aurora plates (Brooks Automation, Chelmsford, MA) and allowed to attach overnight at 37 deg C, 5% CO2. Next, 23 nL/well of compound solutions in DMSO were added with a pintool transfer (Kalypsis, San Diego, CA). […] The rest of the plate was dispensed with buffer only, 1 uL/well as well. The cells were stimulated by compounds or dopamine control for 90 minutes at 37 deg C, 5% CO2, after which 1.5 ul/well of DiscoveRx detection reagent was added with BioRAPTR FRD dispenser. The detection reagent was prepared by mixing of Galacton Star Substrate, Emerald II solution and PathHunter buffer (supplied by the assay kit) together at 1:5:19 proportion accordingly just prior to dispensing. The plates were incubated at ambient temperature for 1 hour and then the luminescent signal was read on ViewLux plate reader (PerkinElmer, Waltham, MA).
# Potency is read from the fitted curve at half-maximal effect.
# Sequence of D(2) dopamine receptor (Homo sapiens) (P14416 whole entry, looked up): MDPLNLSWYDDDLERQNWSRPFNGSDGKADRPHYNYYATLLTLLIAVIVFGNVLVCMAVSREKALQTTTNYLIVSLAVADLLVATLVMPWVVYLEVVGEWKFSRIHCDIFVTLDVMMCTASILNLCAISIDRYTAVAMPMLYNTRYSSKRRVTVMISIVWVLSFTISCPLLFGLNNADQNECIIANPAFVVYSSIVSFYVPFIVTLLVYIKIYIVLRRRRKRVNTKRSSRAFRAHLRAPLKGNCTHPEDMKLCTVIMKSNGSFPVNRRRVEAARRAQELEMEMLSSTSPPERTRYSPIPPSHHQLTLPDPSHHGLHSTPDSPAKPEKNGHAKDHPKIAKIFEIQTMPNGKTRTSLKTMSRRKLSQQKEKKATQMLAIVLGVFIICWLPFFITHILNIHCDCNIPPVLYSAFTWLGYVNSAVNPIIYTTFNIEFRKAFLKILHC
SMILES,activation [%],Potency
O=C(CCn1c(=O)[nH]c2ccccc2c1=O)NCCCN1CCN(c2cccc(Cl)c2)CC1,12.8,–
CNCC(O)c1ccc(O)c(O)c1 (centres undefined),–,17.8 µM (active)
Cc1cccc(OCC(=O)NCC(=O)N/N=C/c2ccc(N(C)C)cc2)c1,-2.06,–
COc1cccc(NC(=O)C2CCCN(c3ncnc4c3nc3n4CCCCC3)C2)c1 (centres undefined),-3.08,–
CC(=C1C(=O)c2ccccc2C1=O)N1CCN(c2ccccn2)CC1,24.7,–
CCCCC(=O)NNC(=S)NC(=O)C(c1ccccc1)c1ccccc1,-7.08,–
Cc1c(CC(=O)N2CCN(C(=O)C3COc4ccccc4O3)CC2)c(=O)oc2c(O)c(O)ccc12 (centres undefined),–,31.6 µM (active)
COc1ccc(C2NC(=O)C(=O)/C2=C(\O)c2ccc(Cl)cc2)cc1OC (centres undefined),-3.12,–
CC(C)(C)C(=O)OCc1nc(-c2ccc(O)c(O)c2)cs1,–,28.2 µM (active)
CC(CCc1ccccc1)NCC(O)c1cccc([N+](=O)[O-])c1 (centres undefined),11.9,–
O=C(CN1CCN(c2ncccn2)CC1)Nc1ccccc1C(F)(F)F,17.1,–
O=C(CCCn1c(=O)[nH]c2cc(Cl)ccc2c1=O)NCCN1CCN(c2ccccc2)CC1,10.7,–
CC(OC(=O)/C=C/c1ccccc1)C(=O)NC1CCCCC1C (centres undefined),2.72,–
Cc1ccccc1Nc1nc(N)nc(CN2CCN(c3ccccn3)CC2)n1,-0.216,–
OC(COc1ccc2c(c1)CCC2)CN1CCN(c2cccc(Cl)c2)CC1 (centres undefined),27.5,–
CC(=O)Nc1ccc(OCC(O)CN2CCN(c3ccccc3Cl)CC2)cc1 (centres undefined),18.5,–
CC(C)CCN1CCN(Cc2cn[nH]c2C2CCCCC2)CC1CCO (centres undefined),3.55,–

SMILES,activation [%],Potency
O=C1C=C(c2cccc(Br)c2)C[C@@H](c2ccc(F)cc2)C1,-3.31,–
CC(C)c1ccc(OCC(O)CN2CCN(c3ccccn3)CC2)cc1 (centres undefined),–,39.8 µM (active)
O=C(c1ccccc1)c1ccc(OCC(O)CN2CCCC2)cc1 (centres undefined),-1.06,–
O=C1CC[C@H](O)CCN1[C@H](CSc1ccc(Br)cc1)Cc1ccccc1,0.237,–
Cc1cc(C)c(/C=C2\C(=O)Nc3ccccc32)[nH]1,-6.49,–
O=C(CC1NCCc2ccccc21)Nc1cccc(Cl)c1 (centres undefined),-6.22,–
CCn1c(=O)n(CC)c2cc(N3CCCC3)c(NC(=O)c3ccccc3Br)cc21,2.89,–
Cc1ccccc1OCC(O)CN1CCN(c2ccccn2)CC1 (centres undefined),7.71,–
CN(C)CCOC(=O)C(c1ccccc1)C1(O)CCCC1 (centres undefined),-3.98,–
Cc1cc(C(=O)NNC(=O)c2ccccc2O)c(C)o1,-1.85,–
Cn1c(C(=O)NCCCN2CCN(c3cccc(Cl)c3)CC2)cc2c(=O)n(C)c3ccccc3c21,9.01,–
CCn1cc(C(=O)N2CCN(Cc3ccc4c(c3)OCO4)CC2)c2cc(OC)c(OC)cc2c1=O,18.8,–
CC(C)(C)n1ncc2c(=O)n(Cc3c(Cl)cccc3Br)cnc21,6.34,–
OC(COCc1ccco1)CN1CCN(c2ccccc2)CC1 (centres undefined),18.6,–
O=C(OCc1nc2ccccc2[nH]1)C1CCCCC1,10.5,–
CCC(CC)NC(=O)/C=C/c1cccc([N+](=O)[O-])c1,-0.402,–
CCCN1CC=C2C(C#N)=C(N)C(C#N)(C#N)C(c3cc(OC)ccc3OC)C2C1 (centres undefined),-1.56,–
